Laboratory results published in PubChem BioAssay AID1159580 (chemical genetic matrix, 2015).
“And” between values parts separate entries of the source, which are not always exact repeats. Equal entries are not always repeated. Screen size: about 5,500 compounds; about 2,000 (36%) were called active. Another 18% or so got no clear call; they are omitted. No stated cut-off is given here; in the data, active means normalized growth mostly below about 0.91 (no sharp cut-off); inconclusive means no clear call, values can overlap the other calls; inactive means mostly above about 0.92. Some of the results follow.

Assay: chemical genetic growth profiling, strain panel (AID 1159580);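 further: tested at 20 µM; growth read once vehicle control cultures reached saturation at 30 °C; 1 = growth at the plate median or of vehicle wells; lower values mean less growth of the strain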
Settings: S. cerevisiae deletion strains, growth OD
[1] = locus YGR078C, strain PAC10, hits give low values
[2] = locus YNL153C, strain GIM3, hits give low values

Measured: normalized growth

Cn1c(=O)c2[nH]c(-c3ccc(S(=O)(=O)O)cc3)nc2n(C)c1=O
inactive: locus YAL040C, strain CLN3, hits give low values 1.01 | locus YCL061C, strain MRC1 (second series), hits give low values 1.01 | locus YER002W, strain NOP16, hits give low values 1.01 | [1] 1.01 | [2] 1.03 | locus YNL175C, strain NOP13, hits give low values 1.01 | locus YNL197C, strain WHI3, hits give low values 0.993 | locus YNL224C, strain SQS1, hits give low values 1 | locus YOR083W, strain WHI5 (second series), hits give low values 0.98 | locus YPL055C, strain LGE1, hits give low values 1 | locus YPL241C, strain CIN2, hits give low values 1.02

COC(=O)CC1C(C)(C)C(OC(C)=O)[C@@H]2[C@@H](OC(C)=O)[C@]34O[C@@]2(O)[C@]1(C)C3CC[C@]1(C)C4=CC(=O)O[C@H]1c1ccoc1 (stereo not given in full)
inactive: locus YAL013W, strain DEP1, hits give low values 1.02 | locus YAL021C, strain ccr4, hits give low values 1.03 | locus YAL026C, strain drs2, hits give low values 0.991 | locus YAL030W, strain snc1, hits give low values 1.01 | locus YBL061C, strain skt5, hits give low values 0.998 | locus YBR009C, strain hhf1, hits give low values 1.03 | locus YBR021W, strain FUR4, hits give low values 1.04 | locus YBR023C, strain chs3, hits give low values 1.01 | locus YBR171W, strain sec66, hits give low values 1 | locus YBR229C, strain ROT2, hits give low values 0.96 | locus YBR231C, strain swc5, hits give low values 1.01 | locus YBR279W, strain paf1, hits give low values 1.01 | locus YCL011C, strain gbp2, hits give low values 1.01 | locus YCL016C, strain dcc1, hits give low values 1.02 | locus YCL029C, strain bik1, hits give low values 1.02 | locus YCL061C, strain MRC1, hits give low values 1.01 | locus YCL069W, strain vba3, hits give low values 1.01 | locus YCR088W, strain abp1, hits give low values 1.01 | locus YDL005C, strain med2, hits give low values 0.991 | locus YDL035C, strain GPR1, hits give low values 0.98 | locus YDL040C, strain nat1, hits give low values 1.02 | locus YDL074C, strain BRE1, hits give low values 1.03 | locus YDL101C, strain DUN1, hits give low values 1.02 | locus YDL134C, strain PPH21, hits give low values 1.05 | locus YDL185W, strain tfp1, hits give low values 0.977 | locus YDL192W, strain arf1, hits give low values 0.983 | locus YDR001C, strain nth1, hits give low values 1.01 | locus YDR069C, strain doa4, hits give low values 1.02 | locus YDR101C, strain arx1, hits give low values 0.975 | locus YDR137W, strain rgp1, hits give low values 0.93 | locus YDR150W, strain NUM1, hits give low values 1.01 | locus YDR159W, strain sac3, hits give low values 1 | locus YDR162C, strain NBP2, hits give low values 1 | locus YDR195W, strain ref2 1.01 | locus YDR297W, strain sur2, hits give low values 1.02 | locus YDR318W, strain mcm21, hits give low values 0.997 | locus YDR334W, strain swr1, hits give low values 1.01 | locus YDR335W, strain msn5, hits give low values 1.01 | locus YDR388W, hits give low values 1.02 | locus YDR392W, strain spt3, hits give low values 1.07 | locus YDR502C, strain sam2, hits give low values 1.03 | locus YEL003W, strain gim4, hits give low values 1.01 | locus YEL037C, strain rad23, hits give low values 1 | locus YEL061C, strain CIN8 (second series), hits give low values 1 | locus YEL061C, strain CIN8, hits give low values 1 | locus YER015W, strain faa2, hits give low values 1.01 | locus YER016W, strain bim1, hits give low values 1.01 | locus YER110C, hits give low values 0.998 | locus YER111C, strain swi4, hits give low values 0.988 | locus YER155C, strain BEM2 (second series), hits give low values 1.05 | locus YER155C, strain BEM2, hits give low values 1.01 | locus YER167W, strain BCK2, hits give low values 0.991 | locus YFR010W, strain ubp6, hits give low values 1 | locus YGL078C, strain dbp3, hits give low values 1.01 | locus YGL086W, strain mad1, hits give low values 1.02 | locus YGL167C, strain pmr1, hits give low values 1.01 | locus YGL173C, strain kem1, hits give low values 1 | locus YGL227W, strain vid30, hits give low values 1 | locus YGL240W, strain doc1, hits give low values 1.01 | locus YGL248W, strain PDE1, hits give low values 1.03 | locus YGL253W, strain hxk2, hits give low values 0.953 | [1] 1.05 | locus YGR135W, strain pre9, hits give low values 1.08 | locus YGR252W, strain gcn5, hits give low values 1.09 | locus YHR013C, strain ard1, hits give low values 1.02 | locus YHR027C, strain rpn1, hits give low values 1.01 | locus YHR030C, strain SLT2, hits give low values 1.03 | locus YHR079C, strain IRE1 (second series), hits give low values 0.989 | locus YHR079C, strain IRE1, hits give low values 1.04 | locus YHR094C, strain hxt1, hits give low values 1 | locus YHR129C, strain ARP1, hits give low values 1.02 | locus YHR142W, strain chs7, hits give low values 0.983 | locus YHR200W, strain rpn10, hits give low values 1.03 | locus YIL066C, strain RNR3, hits give low values 0.979 | locus YIL073C, strain SPO22, hits give low values 0.988 | locus YIL125W, strain kgd1, hits give low values 0.991 | locus YIR030C, strain dcg1, hits give low values 0.996 | locus YJL092W, strain hpr5, hits give low values 1.01 | locus YJL095W, strain BCK1 (second series), hits give low values 0.999 | locus YJL095W, strain BCK1, hits give low values 1.07 and 1.02 | locus YJL115W, strain asf1, hits give low values 0.998 | locus YJL129C, strain trk1, hits give low values 0.984 | locus YJL134W, strain LCB3, hits give low values 0.996 | locus YJL154C, strain vps35, hits give low values 1.02 | locus YJL164C, strain tpk1, hits give low values 1 | locus YJL166W, strain qcr8, hits give low values 1.01 | locus YJL168C, strain set2, hits give low values 1.02 | locus YJL187C, strain SWE1 (second series), hits give low values 1.04 | locus YJR066W, strain TOR1, hits give low values 0.963 | locus YKL009W, strain mrt4, hits give low values 0.921 | locus YKL068W, hits give low values 0.99 | locus YKL085W, strain MDH1 (second series), hits give low values 1.01 | locus YKL085W, strain MDH1, hits give low values 1.01 | locus YKL160W, strain elf1, hits give low values 1.01 | locus YKL190W, strain CNB1, hits give low values 1 | locus YKR001C, strain vps1, hits give low values 0.978 | locus YKR026C, strain gcn3, hits give low values 1.01 | locus YKR091W, strain srl3, hits give low values 1.01 | locus YLL001W, strain dnm1, hits give low values 1 | locus YLL026W, hits give low values 0.999 | locus YLL041C, strain sdh2, hits give low values 0.998 | locus YLR027C, strain aat2, hits give low values 1.01 | locus YLR039C, strain RIC1, hits give low values 0.934 | locus YLR058C, strain SHM2, hits give low values 0.988 | locus YLR102C, strain apc9, hits give low values 1.01 | locus YLR113W, strain HOG1, hits give low values 0.998 | locus YLR221C, strain rsa3, hits give low values 1.03 | locus YLR258W, strain gsy2, hits give low values 1 | locus YLR262C, strain YPT6 (second series), hits give low values 0.963 | locus YLR262C, strain YPT6, hits give low values 0.899 | locus YLR268W, strain sec22, hits give low values 0.983 | locus YLR320W, strain mms22, hits give low values 1.01 | locus YLR330W, strain CHS5, hits give low values 1.01 | locus YLR342W, strain FKS1 (second series), hits give low values 1.06 | locus YLR342W, strain FKS1, hits give low values 1.01 | locus YLR357W, strain rsc2, hits give low values 1.06 | locus YLR370C, strain arc18, hits give low values 1.03 | locus YLR371W, strain rom2, hits give low values 1.01 | locus YLR384C, strain iki3, hits give low values 0.99 | locus YLR418C, strain cdc73, hits give low values 1.07 | locus YML016C, strain PPZ1, hits give low values 1.01 | locus YML032C, strain rad52, hits give low values 0.991 | locus YML120C, strain ndi1, hits give low values 1.03 | locus YML124C, strain tub3, hits give low values 0.997 | locus YMR058W, strain fet3, hits give low values 1.01 | locus YMR078C, strain ctf18, hits give low values 0.998 | locus YMR125W, strain sto1, hits give low values 1.02 | locus YMR129W, hits give low values 0.996 | locus YMR205C, strain PFK2, hits give low values 1.02 | locus YMR223W, strain ubp8, hits give low values 1.03 | locus YMR231W, strain pep5, hits give low values 0.994 | locus YMR307W, strain GAS1, hits give low values 1.02 | locus YNL067W, strain RPL9B, hits give low values 1.05 | locus YNL071W, strain lat1, hits give low values 1.01 | locus YNL128W, strain TEP1, hits give low values 0.97 | [2] 1.05 | locus YNL183C, strain NPR1, hits give low values 0.978 | locus YNL209W, strain ssb2, hits give low values 1.02 | locus YNL233W, strain BNI4, hits give low values 1.08 | locus YNL248C, strain rpa49, hits give low values 0.999 | locus YNL250W, strain rad50, hits give low values 1 | locus YNL271C, strain bni1, hits give low values 1 | locus YNL298W, strain CLA4, hits give low values 1.01 | locus YNL307C, strain MCK1, hits give low values 1.01 | locus YNL322C, strain KRE1 (second series), hits give low values 1.01 | locus YNR049C, strain mso1, hits give low values 1.01 | locus YNR052C, strain pop2, hits give low values 1.06 | locus YOL012C, strain htz1 1.16 | locus YOL147C, strain pex11, hits give low values 1 | locus YOR001W, strain rrp6, hits give low values 1.02 | locus YOR061W, strain CKA2, hits give low values 0.946 | locus YOR069W, strain VPS5, hits give low values 1.01 | locus YOR070C, strain gyp1, hits give low values 1.01 | locus YOR080W, strain dia2, hits give low values 1 | locus YOR083W, strain WHI5, hits give low values 1.01 | locus YOR106W, strain vam3, hits give low values 1.02 | locus YOR136W, strain idh2, hits give low values 1.02 | locus YOR144C, strain elg1, hits give low values 1 | locus YOR184W, strain ser1, hits give low values 0.957 | locus YOR231W, strain MKK1, hits give low values 0.995 | locus YOR265W, strain rbl2, hits give low values 1 | locus YOR270C, strain vph1, hits give low values 0.806 | locus YOR290C, strain snf2, hits give low values 1.01 | locus YOR316C, strain cot1, hits give low values 1.01 | locus YPL051W, strain arl3, hits give low values 1.02 | locus YPL078C, strain atp4, hits give low values 1 | locus YPL106C, strain sse1, hits give low values 1.06 | locus YPL240C, strain hsp82, hits give low values 1.01 | locus YPL256C, strain CLN2, hits give low values 1.04 | locus YPR119W, strain clb2, hits give low values 1 | locus YPR141C, strain kar3, hits give low values 0.979 | locus YPR163C, strain tif3, hits give low values 1.01 | locus YPR167C, strain met16, hits give low values 1.01 | strain wtn01, hits give low values 0.982
